High-throughput results as filed in PubChem.
TTR transcr act = activators of transthyretin transcription; SH-SY5Y TTR promoter Gaussia luciferase, luminescence; 100% = recombinant luciferase protein wells; activation, % at 16.7 µM; 92,000 compounds, 1.3% hits; AID 1117267;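 active means activation above the mean of all tested compounds plus 3 SD, cut at about 9.5% in these data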;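 further: cells exposed to compounds for one day before reading; 0% = median of all test compound wells on the plate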
TTR inh HuH7 = counter-screen for TTR activators: TTR transcription inhibitors in HuH7 cells; inhibition, % at 16.7 µM; HuH7 TTR promoter-Gaussia luciferase reporter, luminescence; shares compounds with TTR transcr act; 1,100 compounds, 4% hits;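 active means average inhibition above the solvent-only control wells' mean plus 3 SD, cut at about 15% in these data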;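 further: 0% = cells with DMSO only and 100% = cells with inhibitor control FD; inhibitors lower well luminescence so higher value means more inhibition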
TTR act confirm = human TTR transcription activation, confirmation; shares compounds with TTR transcr act; SHSY5Y TTR promoter Gaussia luciferase, luminescence; 100% = purified Lucia enzyme wells, no cells; activation, % at 16.7 µM; 1,100 tested, under 10 active;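 active means mean activation above a set limit taken from the earlier primary screen, cut at about 11% in these data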;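 further: 0% = DMSO-treated cells and 100% = recombinant Lucia luciferase without cells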
Active calls of the source: *; ! = repeats disagree. This excerpt belongs to a sample that is enriched for hits.

SMILES | TTR transcr act | others
Cc1ccc(N2CC(C)Cn3c2nc2c3c(=O)n(CC(=O)OCc3ccccc3)c(=O)n2C)cc1C (configuration not stated) | 1
CCOc1ccc(NC(=O)Cn2nnc(C(=O)NCc3cccs3)c2N)cc1 | 21* | TTR inh HuH7=-7;TTR act confirm=-1
COc1cccc(OC)c1C(=O)NNC(=O)c1cccnc1 | 3
Cc1ccnc(NC(=O)Cn2c(=O)oc3cc(S(=O)(=O)N4CCCC4)ccc32)c1 | 0
CSCC(=O)Nc1cc(C)on1 | 8
NC(=O)C1(c2ccccc2)CCCN1C(=O)c1ccc(Br)cc1 (configuration not stated) | -2
COc1cccc(OC)c1C(=O)OCC(=O)Nc1cccnc1Cl | -1
c1ccc(N2CCN(Cc3cn4ccccc4n3)CC2)cc1 | -2
CCC(C)Sc1ccc(-c2nc3cc(C)ccn3c2NC2CCCCC2)cc1 (configuration not stated) | -3
CCOc1ccc(CN2C(=O)c3ccccc3C2=O)cc1C(=O)NC1CC(C)(C)NC(C)(C)C1 | -1
O=Cc1ccc(OCc2ccc3c(c2)OCO3)cc1 | 9.8* | TTR inh HuH7=-16;TTR act confirm=0
O=C(O)CC(SCC(=O)NC1CCCc2ccccc21)C(=O)O (configuration not stated) | -1
Fc1ccc(CSc2nnc(-c3cccs3)o2)cc1 | 10* | TTR inh HuH7=-14;TTR act confirm=0
COc1ccccc1CC(NC(C)=O)C(=O)NC1CCN(C(=O)c2ccc([N+](=O)[O-])cc2)CC1 (configuration not stated) | 13* | TTR inh HuH7=-8;TTR act confirm=0
CCN(C(=O)CSc1nnc(C)n1Cc1ccccc1)C1CCS(=O)(=O)C1 (configuration not stated) | 10* | TTR inh HuH7=-5;TTR act confirm=1
O=C(OCC(=O)N1CCN(S(=O)(=O)c2ccccc2)CC1)c1ccc([N+](=O)[O-])o1 | 4
N#C/C(=C\c1coc2ccc(O)cc2c1=O)C(=O)Nc1nc2ccccc2s1 | -1
O=C(CCc1ccc(O)cc1)c1c(O)cc(O)cc1O | -3
CCCCCc1nnc(NC(=O)c2ccc3nc[nH]c3c2)s1 | 1
CN(C)c1ccc(P(=O)(Nc2ccc([N+](=O)[O-])cc2)N2CCOCC2)c(NC(=O)c2cccs2)c1 (configuration not stated) | -1
COc1ccc(C2CC(c3ccc(OC)c(OC)c3)=NN2S(C)(=O)=O)cc1 (configuration not stated) | -1
CC(C)CC(/C(O)=C(\C#N)c1nc2ccccc2[nH]1)N1C(=O)c2ccccc2C1=O (configuration not stated) | -5
COc1ccc2cc3c(N)nn(C(=O)c4ccc(Cl)c([N+](=O)[O-])c4)c3nc2c1 | -1
CCS(=O)(=O)N1CCN=C1SCc1ccccc1 | -2
COc1ccc(C(=O)COC(=O)C2CCC(=O)N2)cc1 (configuration not stated) | 0
SMILES | TTR transcr act | others
CCn1c(C)nc2cc(C(=O)N3N=C(CCOC)CC3(O)C(F)(F)F)ccc21 (configuration not stated) | 2
CCn1c(SCC(=O)NCc2ccccc2)nc2nc3c(cc2c1=O)CCCC3 | -1
Cc1ccc(C(=O)O/N=C2\CCS(=O)(=O)c3sccc32)cc1 | 4
Cc1ccc(Sc2nc(C)cc(C)c2S(C)(=O)=O)cc1 | 3
Cn1cc(NC(=O)Nc2ccc(C(F)(F)F)cc2)c(C(F)(F)F)n1 | -3
CCCCn1c(N)c(N(CCOC)C(=O)CN(C)S(=O)(=O)c2ccc(Cl)cc2)c(=O)[nH]c1=O | 0
COC(=O)CNC(=O)CN1C(=O)N(c2cccc(Cl)c2)C(N(O)C(=O)Nc2cccc(Cl)c2)C1(C)C (configuration not stated) | 10* | TTR inh HuH7=-5;TTR act confirm=-1
COc1ccccc1NC(=O)NNC(=O)c1ccc2c(c1)NC(=O)C(C)(C)O2 | 3
CC(C)N(CC#CCC(O)(c1ccccc1)c1ccccc1)C(C)C | 1
Cc1cc(C)n(C(=O)Cn2nc(C)c(Cl)c2C)n1 | 1
O=C(O)c1cc([N+](=O)[O-])ccc1-c1ccc([N+](=O)[O-])cc1C(=O)O | 0
O=C(COc1ccc(Br)cc1)Nc1ccc(S(=O)(=O)Nc2ccccn2)cc1 | -1
CN(CC(=O)Nc1ccc(S(N)(=O)=O)cc1)Cc1ccccc1F | 16* | TTR inh HuH7=-1;TTR act confirm=1
CN(C(=O)COc1ccccc1)c1nc(-c2ccc(F)cc2)cs1 | -1
O=S1(=O)CC(N2CCC(Cc3ccccc3)CC2)CN1Cc1ccc(F)cc1 (configuration not stated) | -2
Cn1nnnc1SCC(=O)N1CCCc2ccccc21 | 2
Cc1cc(C)c(C(=O)N2CCCC(C(=O)c3cc(F)ccc3F)C2)o1 (configuration not stated) | 3
O=C(NCc1ccncc1)c1nc(-c2cccs2)no1 | 7
CCCCN1CC(=O)N2[C@H]3c4cc(C)ccc4OC[C@@H]3[C@H](C(=O)OCC)[C@]2(C)C1=O | -1
COCC(=O)Nc1cc(=O)n(C)c(=O)n1C | 11* | TTR inh HuH7=-1;TTR act confirm=-1
Cc1cc([N+](=O)[O-])nn1CCCC(=O)Nc1cc(Cl)ccc1Cl | 14* | TTR inh HuH7=-13;TTR act confirm=-1
CCOc1ccc(S(=O)(=O)N2CCN(Cc3ccc4c(c3)OCO4)CC2)cc1OCC | -2
Cc1cc(SCC(=O)N/N=C/c2ccc(O)c(O)c2)c(C)cc1Br | 4
COc1ccc(N(Cc2cc3ccccc3[nH]c2=O)S(=O)(=O)c2ccccc2)cc1 | -2
Cc1cccc(-c2csc(NC(=O)c3cnccn3)c2C(=O)OC(C)C)c1 | 0
SMILES | TTR transcr act | others
O=[N+]([O-])c1ccc(Oc2ccc(-c3cnc4ccccc4n3)cc2[N+](=O)[O-])cc1 | 4
CC(C)Oc1ccc(C(CC(=O)O)NC(=O)CSc2ncn[nH]2)cc1 (configuration not stated) | -1
COc1cccc(NC(=O)CSc2ccc(-c3sc(C)nc3C)nn2)c1 | -2
O=C(O)c1ccc(N2CC3CC(C2)c2cccc(=O)n2C3)c(NC(=S)Nc2ccc(Cl)cc2Cl)c1 (configuration not stated) | 11* | TTR inh HuH7=-4;TTR act confirm=0
COc1ccc(CNC(=O)CNC(=O)c2ccc(C(C)(C)C)cc2)cc1OC | 13* | TTR inh HuH7=-18;TTR act confirm=0
CSCc1c(C(=O)Nc2ccc(N3CCOCC3)cc2)oc2ccccc12 | 14* | TTR inh HuH7=-12;TTR act confirm=0
Cc1ccc(C)c(N2CCN(C(=O)c3cccn4c(=O)c5sccc5nc34)CC2)c1 | -2
CCn1ccc(C(=O)NC2CCCC2)n1 | 0
CCN1CCN(S(=O)(=O)c2cc(C(=O)O)ccc2Cl)CC1 | -2
CC(C)(C)n1cnc2cc(NCc3ccc(Br)cc3)ccc21 | 0
Cc1ccnc(NS(=O)(=O)c2ccc(NC(=O)C3CC3)cc2)n1 | 5
